Experimental data as given in PubChem BioAssay (Tox21).
Several values for one entry are separate records, joined by “and”; a condition that tells them apart may be missing. Equal values may be shown once. Results filed as inconclusive are left out. A call without a number means that no potency is given here. Activity calls are given as the source filed them. The call rests on the fitted dose curve.

Each compound was assayed against D(2) dopamine receptor (Homo sapiens) (UniProt P14416) (assay: Dopamine D2 receptor (DRD2) small molecule agonists, cell-based qHTS assay (AID 1963594; further: nearly all actives have a fitted effect of over 35% in size)). Conditions: HEK293-DRD2 cAMP HTRF, agonist mode, 30 min; series mostly up to 92.4 µM.
Chain of D(2) dopamine receptor (Homo sapiens) (P14416 whole entry, looked up): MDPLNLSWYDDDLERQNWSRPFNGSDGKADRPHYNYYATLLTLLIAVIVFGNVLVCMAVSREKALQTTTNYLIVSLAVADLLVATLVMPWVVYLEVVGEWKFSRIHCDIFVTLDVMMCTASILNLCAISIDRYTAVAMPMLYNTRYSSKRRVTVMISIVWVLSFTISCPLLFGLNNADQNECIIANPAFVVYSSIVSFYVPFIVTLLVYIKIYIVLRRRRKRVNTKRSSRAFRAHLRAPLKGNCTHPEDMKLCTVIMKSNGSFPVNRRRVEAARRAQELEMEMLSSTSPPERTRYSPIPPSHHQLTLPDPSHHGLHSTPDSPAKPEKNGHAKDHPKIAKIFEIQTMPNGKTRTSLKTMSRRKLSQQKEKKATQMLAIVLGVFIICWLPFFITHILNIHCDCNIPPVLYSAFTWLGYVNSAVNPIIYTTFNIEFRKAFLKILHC
Description: National Center for Advancing Translational Sciences [NCATS]
Division of Preclinical Innovation [DPI]
U.S. Environmental Protection Agency [EPA]
National Institutes of Environmental Health Sciences [NIEHS]
National Toxicology Program [NTP]
U.S. Food and Drug Administration [FDA]
DRD2 is the D2 subtype of the dopamine receptor, which is coupled to Gi subtype of G protein-coupled receptor. This G protein-coupled receptor inhibits adenylyl cyclase activity. The DRD2-HEK293 cell line stably expressing D2 dopamine receptor can be used for screening agonists and antagonists of interactions between D2 and its ligands. The Hek293-DRD2 cAMP assay is based on HTRF technology. It measures changes of cAMP accumulation in response to Gi coupled GPCR activation or inhibition.
Tox21 Assay Protocol Summary:
DRD2-Hek293 cells were dispensed at 600 cells/3uL/well in 1536-well white plates using a Multidrop Dispenser. After the assay plates were incubated at a 37 C/5% CO2 incubator for 24 h, 1 uL of Ro20-1724 at final concentration of 0.1 mM was transferred to the assay plate by a Flying Reagent Dispenser. Following Ro20-1724 addition, 23 nL of compound dissolved in DMSO, positive controls or DMSO only was added to the assay plates via Wako pintool station. The assay plates were incubated at room temperature for 10 min. Next, 1 uL of NKH477 at 200nM was added into the plates. After the assay plates were incubated at room temperature for an additional 30 min, 2.5 ul/well of cAMP-d2 and 2.5 ul/well of anti-cAMP-cryptate were added respectively into the assay plates using a Flying Reagent Dispenser. The plates were incubated at room temperature for 1 h. The fluorescence intensity in the plates was measured at 340 nm excitation and 665 & 620 nm emission by an Envision plate reader.
Potency means the concentration at half of the fitted maximal effect.

Structure (SMILES)	Potency
Cc1ccc2c(c1)C(=O)OC2=O	inactive
CCOC(=O)c1ccc(O)cc1	inactive
CC#C[C@]1(O)CC[C@H]2[C@@H]3CCC4=CC(=O)CCC4=C3[C@@H](c3ccc(N(C)C)cc3)C[C@@]21C	inactive
CCc1ccc(O)cc1	inactive
Nc1ncnc2nc[nH]c12	inactive
CCCCCCCCCCCCCCCCCC(=O)OCC(O)CO (stereo not given)	inactive
CN(C)CCN(Cc1cccs1)c1ccccn1	inactive
N#Cc1ccccc1	inactive
CC(COc1ccccc1)N(CCCl)Cc1ccccc1 (stereo not given)	13.2 µM (active) and 7.22 µM (active)
Oc1cccc(O)c1	inactive
N[C@@H](Cc1cc(I)c(Oc2ccc(O)c(I)c2)c(I)c1)C(=O)O	inactive
O=NO	inactive
CCc1cc(C(N)=S)ccn1	inactive
NC(CO)(CO)CO	inactive
C=CN1CCCC1=O	inactive
O=C(O)CCC(=O)O	inactive
CC(=O)OCc1ccc2c(c1)OCO2	inactive
CCCCOCCOCCO	inactive
O=C(O)c1ccccc1Nc1cccc(C(F)(F)F)c1	inactive
O=C(O)c1ccc(S(=O)(=O)N(Cl)Cl)cc1	inactive

Structure (SMILES)	Potency
CC1=C(/C=C/C(C)=C/C=C/C(C)=C/CO)C(C)(C)CCC1	inactive
O=C1NC(=O)C(c2ccccc2)(c2ccccc2)N1	inactive
F[B-](F)(F)F	inactive
C=C(C)C(N)=O	inactive
COc1ccc(C(Cl)=C(c2ccc(OC)cc2)c2ccc(OC)cc2)cc1	inactive
CCCCCCCC(=O)O	inactive
COc1ccc(Nc2ccccc2)c(C)c1	inactive
CN(C)CCC(c1ccccc1)c1ccccn1 (stereo not given)	inactive
Cc1ccc([N+](=O)[O-])cc1S(=O)(=O)O	inactive
CNC(=S)N(C)C	inactive
CCCCC(CC)COC(=O)c1ccc(C(=O)OCC(CC)CCCC)cc1 (stereo not given)	inactive
CCCCCC/C=C/CCCCCCCC(=O)O	inactive
CC(=O)C(=O)O	inactive
O=[N+]([O-])c1ccccc1C(F)(F)F	inactive
c1ccc2[nH]cnc2c1	inactive
O=C(O)CCCCCCCCC(=O)O	inactive
CCC(=O)/C=C/C1C(C)=CCCC1(C)C (stereo not given)	inactive
CCOC(=O)/C=C\C(=O)OCC	inactive
Nc1nc2ccccc2[nH]1	inactive
O=c1ccc2ccccc2o1	inactive
